DT40 TDP1 no CPT = qHTS for Inhibitors of human tyrosyl-DNA phosphodiesterase 1 (TDP1): qHTS in cells in absence of CPT; DT40 Tdp1-/- hTDP1 cells, no CPT, ATP luminescence, 48 h; Potency, µM (series often up to 46.2 µM), hits mostly inhibitors; actives 15% (n = 420,000); AID 686978, 2013; note: nearly all actives have a fitted effect of over 55% in size
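DT40 Tdp1-/-;hTDP1 cells, no CPT (DMSO vehicle only), 400 cells/well; compounds pin-transferred; ≥48 hr, 37 °C; CellTiter-Glo 30 min RT dark, luminescence read.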
TDP1 cell CPT = DT40-hTDP1 cell growth loss with CPT; chicken DT40 Tdp1-/-;hTDP1 cells + 20 nM CPT, ATP luminescence, 48 h; Potency, µM (titrated, usually from 46.2 µM), actives largely listed as inhibitors; actives 12% (n = 420,000); AID 686979; note: nearly all actives have a fitted effect of over 55% in size
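Cell growth measured by CellTiter-Glo luminescence after a minimum 48 h, 37 C compound exposure with 20 nM CPT in Tdp1-knockout DT40 cells stably expressing hTDP1, seeded 400/well; qHTS titration format.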
Gal4-VP16 FLuc = Gal4-VP16 reporter inhibition counter-screen. Drosophila S2 Gal4-VP16 UAS-luciferase, luminescence, 20 h. Potency, µM (highest dose often 53.6 µM), actives largely listed as inhibitors. actives 3.5% (n = 310,000);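 note: Gal4-VP16 expression switched on by copper sulfate through the metallothionein promoter; nearly all actives have a fitted effect of over 50% in size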
ELG1 repair inh = ELG1-dependent DNA repair inhibition | HEK293T ELG1-luciferase reporter, luminescence, 16 h; DNA damage induced by 5-fluorouridine | Potency, µM (highest dose often 46.1 µM), actives largely listed as inhibitors | actives 2.3% (n = 330,000); note: nearly all actives have a fitted effect of over 55% in size
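Step one: seed 2,000 cells per well. Step two: pin-transfer compound or DMSO alongside 5-fluorouridine. Step three: incubate 16 hr, 37 °C, 5% CO2. Step four: add ONE-Glo, wait 30 min, read luminescence.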
RORgamma inh = blocks mouse ROR gamma transcriptional activity; P51450; Drosophila S2 Gal4-RORgamma UAS-luciferase reporter, 20 h; Potency, µM (titrated, usually from 53.6 µM), hits mostly inhibitors; actives 5.4% (n = 310,000); AID 2551; note: nearly all actives have a fitted effect of over 60% in size
Target sequence (P51450 whole entry, looked up, the tested form may be a part): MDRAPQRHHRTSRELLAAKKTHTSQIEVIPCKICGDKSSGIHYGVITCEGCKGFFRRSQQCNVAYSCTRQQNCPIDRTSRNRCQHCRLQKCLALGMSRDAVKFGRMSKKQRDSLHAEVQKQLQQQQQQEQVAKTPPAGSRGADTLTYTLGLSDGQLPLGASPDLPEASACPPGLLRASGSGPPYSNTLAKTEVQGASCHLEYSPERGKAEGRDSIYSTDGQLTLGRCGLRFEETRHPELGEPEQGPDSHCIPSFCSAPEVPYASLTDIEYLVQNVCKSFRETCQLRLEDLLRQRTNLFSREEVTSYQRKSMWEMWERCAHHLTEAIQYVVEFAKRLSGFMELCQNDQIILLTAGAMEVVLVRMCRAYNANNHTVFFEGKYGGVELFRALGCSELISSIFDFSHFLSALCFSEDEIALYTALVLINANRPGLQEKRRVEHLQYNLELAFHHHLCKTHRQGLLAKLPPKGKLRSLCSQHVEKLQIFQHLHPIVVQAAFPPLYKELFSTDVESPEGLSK
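Read-out: Photinus luciferase luminescence; inhibitors lower reporter signal. Insect Schneider cells with Gal4-ROR gamma fusion under metallothionein promoter, UAS reporter; 700 uM final copper sulfate induction, 20 hr, ambient temperature.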
IL-1B inflam inh = blocks inflammasome-driven IL-1 beta release. actives 4.7% (n = 360,000). activity change, % at 57.5 µM. THP-1 LPS/ATP IL-1B secretion, AlphaLISA, 16 h; hits give low values; in the data active = activity change below about -50%; inconclusive = mostly about -30% to -49%
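Secreted IL-1B measured by AlphaLISA bead assay after 16 h compound exposure of THP-1 cells; compounds (final up to 57.5 uM) added 1 h before LPS (250 ng/mL) and ATP (1.25 mM) stimulation; lower signal means less secretion.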
Large screens that a line does not name were inactive; ! = repeats disagree. Sampled rows, rich in hits. Any-hit rate of the full collection: about 21%. Unless noted, calls come from the whole dose curve; as a rule, active = well fitted curve in the direction sought with a large enough effect; inconclusive = small, poorly fitted or top-dose-only effect, or another doubt; inactive = no such curve, though single readings can be large; an effect the other way counts as inactive or inconclusive.

Cc1nc2ccccc2c2oc(C(=O)NCCN3CCCCC3C)cc12 (stereo not given)	DT40 TDP1 no CPT 16.4µM, TDP1 cell CPT inconclusive
O=c1[nH]c(=O)n(Cc2ccccc2)c2nc(-c3ccc(Oc4ccc(F)cc4)c([N+](=O)[O-])c3)n(CCO)c12	DT40 TDP1 no CPT 18.4µM, TDP1 cell CPT 16.4µM, ELG1 repair inh inconclusive, RORgamma inh inconclusive
Cc1nc2ccccc2c(=O)n1/N=C/c1ccccc1O	Gal4-VP16 FLuc inconclusive, ELG1 repair inh inconclusive, RORgamma inh inconclusive
CCOc1cccc(/C=C/c2cc(C(=O)O)c3ccccc3n2)c1OC	Gal4-VP16 FLuc inconclusive, ELG1 repair inh inconclusive, RORgamma inh 4.47µM
COc1ccc(C(C)(NC(C)=O)c2nc(-c3ccccc3OC)cs2)cc1 (stereo not given)	DT40 TDP1 no CPT 12µM, TDP1 cell CPT 18µM (no result: Gal4-VP16 FLuc, ELG1 repair inh, RORgamma inh)
CC(C)CN1C(=O)CN(S(C)(=O)=O)CC1(C)C(=O)Nc1ccc2c(c1)OCCO2 (stereo not given)	none (no result: Gal4-VP16 FLuc, ELG1 repair inh, RORgamma inh)
CCCCCCCCCCCCCCCC(=O)C1=C(O)C(CO)OC1=O (stereo not given)	none (no result: Gal4-VP16 FLuc, ELG1 repair inh, RORgamma inh, IL-1B inflam inh)
Cc1ccc(-c2n[nH]c(=S)n2Cc2ccccc2)cc1	Gal4-VP16 FLuc 6.31µM, RORgamma inh 2.82µM
C[C@H]1CN=C(N(C)C)N1CCCC1CCCCC1	DT40 TDP1 no CPT 16µM, TDP1 cell CPT 21µM, ELG1 repair inh inconclusive (no result: Gal4-VP16 FLuc, RORgamma inh)
Cc1cccc(OCCCC(=O)NC(C)c2ccccc2)c1 (stereo not given)	none
O=C(CC[C@H]1O[C@@H](n2ccc(=O)[nH]c2=O)[C@H](O)[C@@H]1O)NCc1ccccc1	none (no result: Gal4-VP16 FLuc, ELG1 repair inh, RORgamma inh)
C/C(CCc1ccc2c(c1)OCO2)=N\N=C(/N)SC1CC(=O)N(c2ccc(Cl)cc2)C1=O (stereo not given)	Gal4-VP16 FLuc inconclusive, RORgamma inh 8.9µM
COC(=O)NC(c1ccc2c(c1)OCO2)C(C(=O)OC)C(=O)OC (stereo not given)	none (no result: DT40 TDP1 no CPT, TDP1 cell CPT, ELG1 repair inh, IL-1B inflam inh)
COc1ccc(CN2C(=O)C(NC(=O)c3ccc(C)cc3)(C(F)(F)F)N=C2c2ccccc2)cc1 (stereo not given)	DT40 TDP1 no CPT 23µM, TDP1 cell CPT 23µM (no result: Gal4-VP16 FLuc, ELG1 repair inh, RORgamma inh, IL-1B inflam inh)
CCCNCC1C(Oc2ccc(Cl)cc2Cl)C(=O)N1c1cccc(C)c1C (stereo not given)	DT40 TDP1 no CPT 18.4µM, TDP1 cell CPT inconclusive, ELG1 repair inh inconclusive, RORgamma inh inconclusive, IL-1B inflam inh -53.1
Cc1ccc(-n2c(C)cc(C(=O)OCC(=O)N3CCOCC3)c2C)cc1	none (no result: Gal4-VP16 FLuc, RORgamma inh)
COC(=O)c1sccc1NC(=O)CSc1nnnn1-c1ccccc1C	ELG1 repair inh 18µM
COc1ccc(C(=O)NCCS(=O)(=O)N2CCCCCC2)cc1	none (no result: Gal4-VP16 FLuc, RORgamma inh)
O=C(Nc1ccccc1C(=O)N/N=C/c1ccc(O)cc1)c1ccccc1	Gal4-VP16 FLuc inconclusive, ELG1 repair inh inconclusive
CCOC(=O)N1CCN(Cc2nc3cc(NC(=O)c4ccccc4Cl)ccc3n2C(C)C)CC1	DT40 TDP1 no CPT 1.46µM, TDP1 cell CPT 1.46µM (no result: Gal4-VP16 FLuc, ELG1 repair inh, RORgamma inh, IL-1B inflam inh)
Cc1cccc(C)c1-n1ncc(C(=O)NCc2ccc3c(c2)OCO3)c1C1CCN(C(=O)OC(C)(C)C)CC1	DT40 TDP1 no CPT 15µM, TDP1 cell CPT inconclusive (no result: Gal4-VP16 FLuc, ELG1 repair inh, RORgamma inh, IL-1B inflam inh)
CCNC(=O)c1c(NC(=O)Cc2coc3cc(C)cc(C)c23)sc2c1CCCC2	none (no result: Gal4-VP16 FLuc, ELG1 repair inh, RORgamma inh, IL-1B inflam inh)
Cc1ccc(NCc2nnc(SCC(=O)O)n2Cc2ccccc2)cc1Cl	none
O=C(CCc1nnc2ccc(N3CCC4(CC3)OCCO4)nn12)N1CCCCC1	none
O=c1c2ccccc2nc(COc2ccccc2)n1/N=C/c1cn[nH]c1-c1ccccc1	DT40 TDP1 no CPT 16µM, TDP1 cell CPT 21µM, ELG1 repair inh 6.5µM
O=C(CN1C(=O)COc2ccc(Cl)cc21)Nc1cccc(C(=O)O)c1	none (no result: Gal4-VP16 FLuc, ELG1 repair inh, RORgamma inh, IL-1B inflam inh)
CCOC(=O)c1cn(Cc2ccccc2)c(C(=O)OC(C)(C)C)c1O	TDP1 cell CPT 23µM (no result: Gal4-VP16 FLuc, ELG1 repair inh, RORgamma inh)
O=C(Nc1ccc2ncccc2c1)c1ccccc1	DT40 TDP1 no CPT inconclusive, TDP1 cell CPT inconclusive
Cc1ccc(Cl)cc1N1CCN(C(=O)c2ccc(C)c(-n3c(C)nc4cccnc43)c2)CC1	DT40 TDP1 no CPT 5.2µM, TDP1 cell CPT 7.3µM (no result: Gal4-VP16 FLuc, ELG1 repair inh, RORgamma inh, IL-1B inflam inh)

Screening data as filed in PubChem BioAssay.
